High-throughput results from PubChem BioAssay.
Sampled rows, rich in hits. Any-hit rate of the full collection: about 1.2%.
RGS7-Gao reg – human RGS7-Galphao interaction regulation; binding response (% of control), % at 10 µM; AID 1439; P09471; actives 0.35% (n = 220,000); Multiplexed bead flow cytometry, RGS7-Galphao binding; actives lie on both sides; in the data active means binding response below about 49% or above about 150%; inconclusive means no clear call, values can overlap the other calls; inactive means in between;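 further: fluorescent Galphao held in activated GDP-AlF4 state binding bead-coupled RGS7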
Target sequence (P09471 whole entry, looked up): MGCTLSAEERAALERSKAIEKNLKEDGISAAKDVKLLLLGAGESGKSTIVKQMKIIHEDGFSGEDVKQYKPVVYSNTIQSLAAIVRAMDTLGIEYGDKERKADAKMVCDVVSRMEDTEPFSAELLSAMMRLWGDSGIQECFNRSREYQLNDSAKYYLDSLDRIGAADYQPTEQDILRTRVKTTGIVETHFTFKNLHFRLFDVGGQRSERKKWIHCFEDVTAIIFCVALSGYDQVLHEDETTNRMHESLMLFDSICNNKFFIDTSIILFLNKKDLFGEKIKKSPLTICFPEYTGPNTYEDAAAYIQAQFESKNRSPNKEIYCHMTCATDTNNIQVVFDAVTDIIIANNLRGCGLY
RGS16-Gao HTS – regulators of human RGS16-Galphao interaction. binding response (% of control), % at 10 µM. AID 1441. actives 0.38% (n = 220,000). O15492+P09471. bead-based flow cytometry RGS16-Galphao binding, fluorescence; actives lie on both sides;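 further: Galphao activated by GDP with aluminum fluoride before binding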
GSH fluor – compound fluoresces at 488/530 nm on GSH beads; actives 0.25% (n = 190,000); AID 1776; GSH beads flow cytometry, compound fluorescence 488/530 nm; stronger effect = higher value; fluorescence (KMESF) at 10 µM; in the data active means fluorescence above about 89;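 further: glutathione beads carrying GST-tagged Bcl family fusion proteins plus one bare bead set; values are compound well signal with DMSO vehicle wells as background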
Avidin bead fluor – avidin bead compound fluorescence profile; Avidin beads, compound fluorescence 488/530 nm, flow cytometry; stronger effect = higher value; fluorescence (KMESF) at 10 µM; actives 0.38% (n = 220,000); in the data active means fluorescence above about 47
RGS8-Gao – human RGS8-Galphao interaction regulation; P09471; multiplexed bead flow cytometry, RGS8-Galphao binding; actives lie on both sides; response (percent of control binding), % at 10 µM; actives 0.34% (n = 220,000); in the data active means response below about 60% or above about 140%; inactive means in between;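 further: Galphao activated as the GDP aluminium fluoride complex binding bead-coupled RGS8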
RGS4-Gao reg – modulates binding of RGS4 to human Galphao | P09471 | Multiplexed bead flow cytometry; actives lie on both sides | binding response (% of control), % at 10 µM | actives 0.33% (n = 220,000); in the data active means binding response below about 49% or above about 150%; inactive means in between;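 further: fluorescent Galphao activated with aluminum fluoride binding bead-coupled RGS4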
RGS-Gao – regulators of human RGS4-Galphao interaction; actives 99% (n = 1,600); shares compounds with RGS16-Gao HTS; AID 1504; multiplexed bead flow cytometry, RGS–Galpha-o binding; RGS4–Galpha-o binding response, % at 10 µM;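 further: fluorescently labeled Galpha-o bound to GDP with aluminium fluoride binding biotinylated RGS beads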
Target sequence (P09471 whole entry, looked up): as above
Target sequence (P49798 whole entry, looked up): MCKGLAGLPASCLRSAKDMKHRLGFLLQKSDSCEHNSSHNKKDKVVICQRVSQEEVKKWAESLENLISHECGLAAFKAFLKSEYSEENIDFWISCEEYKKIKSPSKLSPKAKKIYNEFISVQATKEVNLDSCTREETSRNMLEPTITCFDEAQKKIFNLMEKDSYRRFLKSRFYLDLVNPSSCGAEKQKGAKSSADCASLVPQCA
Biotin-avidin – biotin-avidin bead binding disruption counter-screen; inhibition, % at 10 µM; shares compounds with RGS16-Gao HTS; streptavidin beads, fluorescein-biotin binding, flow cytometry; 1,700 tested, under 10 active;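 active means inhibition above 50%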;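 further: median green fluorescence of gated singlet beads compared with DMSO control wells; 0% = DMSO wells and 100% = complete loss of bead fluorescence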
RGS8-Gao single – RGS8-Galphao interaction regulation, single point confirmation; actives 3% (n = 1,700); shares compounds with RGS16-Gao HTS; binding response (% of control), % at 10 µM; bead-based flow cytometry RGS8-Galphao binding, fluorescence; actives lie on both sides; in the data active means binding response below about 72% or above about 130%; inactive means in between;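 further: Galphao activated as GDP AlF4 complex before binding bead RGS8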
RGS7-Gao single – RGS7-Galphao interaction regulation, single point confirmation. shares compounds with RGS16-Gao HTS. bead-based flow cytometry RGS7-Galphao binding; actives lie on both sides. response (percent of control binding), % at 10 µM. actives 7.8% (n = 1,700). AID 1837; in the data active means response below about 75% or above about 130%; inactive means in between;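 further: fluorescent Galphao activated with GDP and aluminum fluoride binding bead-coupled RGS7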
RGS16-Gao conf – RGS16-Galphao interaction regulation, single point confirmation; response (% of control binding), % at 10 µM; actives 4% (n = 1,700); shares compounds with RGS16-Gao HTS; bead-based flow cytometry, RGS16-Galphao binding; actives lie on both sides; AID 1838; in the data active means response below about 74% or above about 130%; inactive means in between;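 further: Galphao activated as the GDP aluminium fluoride complex binding bead-coupled RGS16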
RGS4-Gao single – confirmation of regulators of human RGS4-Galphao interaction; shares compounds with RGS16-Gao HTS; RGS4-Galphao binding, multiplexed bead flow cytometry; actives lie on both sides; binding response (% of control), % at 10 µM; actives 4% (n = 1,700); in the data active means binding response below about 74% or above about 130%; inactive means in between
RGS19-Gao single – confirmation of regulators of human RGS19-Galphao interaction; shares compounds with RGS16-Gao HTS; bead-based flow cytometry RGS19-Galphao binding; actives lie on both sides; response (percent of control binding), % at 10 µM; actives 5% (n = 1,700); AID 1841; in the data active means response below about 50% or above about 160%; inactive means in between;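 further: 100% = no compound control and 0% = blank background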
* = called active by the depositor; i = inactive; ? = inconclusive; / = no result shown; [ ] = dose if it differs, or a comment. Unless noted, how the calls were made is not given here.

SMILES	RGS7-Gao reg	RGS16-Gao HTS	GSH fluor	Avidin bead fluor	RGS8-Gao	RGS4-Gao reg	RGS-Gao	Biotin-avidin	RGS8-Gao single	RGS7-Gao single	RGS16-Gao conf	RGS4-Gao single	RGS19-Gao single
CCCN1C(=O)C2(SC(NC(C)=O)=NN2C(C)=O)c2cc(C)cc(C)c21 (stereo unspecified)	?	96	/	3	79	98	/	4	110	98	113	100	99
COc1cccc(OC)c1OCCCN1CCOCC1	99	104	16	11	101	102	/	/	/	/	/	/	/
Cc1csc(NC(=O)C2C3C=CC(C3)C2C(=O)O)n1 (stereo unspecified)	-9.1*	-20*	32	-4	10*	-23*	/	-1	99	103	100	100	112
Cc1nn(C(C)C(=O)NCCCc2ccccc2)c(=O)c2cc3occc3n12 (stereo unspecified)	139	167	25	9	/	134	/	-2	93	88	95	93	80
Cc1ccccc1NC(=O)Cn1nnc(-c2ccc(CN3CCC(C)CC3)cc2)n1	?	102	/	8	105	103	/	/	/	/	/	/	/
O=C(O)c1ccccc1Sc1ccccc1S(=O)(=O)NC1CCCCC1	?	-4.7*	/	-2	7.1*	-11*	/	1	94	90	95	95	106
CCOC(=O)C(=Cc1ccc(-n2ccnc2)cc1)C(=O)OCC	?	-2.5*	10	-2	6.7*	4.6*	/	-2	100	105	100	103	94
NC(CC(=O)O)c1ccc(Br)cc1 (stereo unspecified)	105	179*[activator]	10	5	125	107	107*	0	102	103	102	103	104
COc1ccc(NC(=O)CC2C(=O)N(c3cccc(OC)c3)C(=O)N2CCC(C)C)cc1 (stereo unspecified)	96	93	7	7	99	95	/	/	/	/	/	/	/
COc1ccc(Br)cc1S(=O)(=O)n1ccnc1C	103	106	35	13	107	106	/	/	/	/	/	/	/
O=c1c2ccccc2c(C=NC2CCS(=O)(=O)C2)c(O)n1-c1ccccc1 (stereo unspecified)	91	93	27	8	94	90	/	/	/	/	/	/	/
O=C(O)CSCC(=O)Nc1ccc(Br)c(C(F)(F)F)c1	?	-12*	/	-2	32*	-38*	/	-1	93	90	88	88	93
S=C(Nc1ccc2c(c1)OCCO2)Nc1ccc2c(c1)OCO2	93	99	27	9	97	90	/	/	/	/	/	/	/
CCCSc1nc2c(cnn2-c2ccccc2)c(=O)n1N	?	99	/	7	97	98	/	/	/	/	/	/	/
Cc1cc(=O)n2[nH]c(CCC(=O)O)nc2n1	?	101	/	9	99	97	/	/	/	/	/	/	/
NC(=O)SC/C(=N\S(=O)(=O)c1ccccc1)Nc1ccccc1	268*[activator]	418*[activator]	47	189*	118	350*[activator]	/	2	97	88	100	94	88
CCOc1ccc(-c2nn(-c3ccccc3)cc2/C=C2\SC(N)=NC2=O)cc1C	16*	1.8*	20	-2	12*	22*	/	3	102	101	103	101	103
C[n+]1nc(Nc2cccc3ccccc23)sc1-c1ccc(C(=O)O)cc1	?	104	/	8	102	108	/	/	/	/	/	/	/
CCOC(=O)c1ccc(N2C(=O)CC(N3CCN(C/C=C/c4ccccc4)CC3)C2=O)cc1 (stereo unspecified)	122	i	66	7	153*[activator]	134	134*	0	109	108	112	105	115
CCCCOCP(=O)(CCCC)COCCCC	25*	-1	28	1	32*	24*	/	1	102	104	102	102	97
O=S(=O)(c1ccccc1)c1ncc(C(F)(F)F)cc1Cl	12*	10*	16	/	14*	15*	/	0	106	99	103	98	94
CC1CCN(S(=O)(=O)c2ccc(S(=O)(=O)NCc3ccccc3)cc2)CC1	97	103	44	4	101	93	/	/	/	/	/	/	/
O=C(c1nn2c(C(F)(F)F)cc(-c3ccco3)nc2c1Br)N1CCCc2ccccc21	/	/	15	/	/	/	/	2	105	107	107	108	90
Cc1ccc(C(c2sc3nc(C)nn3c2O)N2CCN(C(=O)c3ccco3)CC2)cc1 (stereo unspecified)	100	23*	14	4	76	97	97*	0	99	96	99	99	90
NC1CCN(c2c(F)cc3c(=O)c(C(=O)O)cn(C4CC4)c3c2Cl)C1 (stereo unspecified)	?	90	/	6	94	92	/	/	/	/	/	/	/
O=C(Nc1ccc([N+](=O)[O-])cc1Br)c1cccnc1	105	126	2	12	108	102	/	/	/	/	/	/	/
Cc1cccc(OC(C)C(=O)N(Cc2cccs2)C2CCS(=O)(=O)C2)c1C (stereo unspecified)	78	-16*	11	9	75	69	69*	0	100	96	97	100	100
CCc1nnc(NC(=O)c2cccc(S(=O)(=O)N3CCN(c4ccccc4)CC3)c2)s1	150*[activator]	145	27	5	127	140	140*	0	103	102	103	105	108
O=C(NNC(=S)Nc1ccc(Br)cc1Cl)c1ccncc1	164*[activator]	110	21	90*	102	112	112*	2	102	101	104	103	110
COc1cc(-c2nc(C)c(C(C)=O)n2O)ccc1OCC(=O)Nc1ccc(F)cc1	98	98	18	10	99	104	/	/	/	/	/	/	/
